Screens: PubChem, several laboratories
Only some compounds are listed: those with a hit (about 1% of all), similar ones and a draw of the others.
Hsp70 activator = Hsp70 transcriptional activation, primary screen | HeLa Hsp70 promoter luciferase reporter, luminescence; scaled: vehicle 0, proteasome-inhibitor control 100% | activation, % at 10 µM | 200,000 compounds, 0.04% hits | AID 1203;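 active = activation above the mean across all tested compounds plus 3 SD, cutoff set per campaign, cut at about 5.5% in these data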
S1P4 antag = antagonists of human S1P4 receptor; O95977; 220,000 compounds, 0.26% hits; S1P4-expressing cells, antagonist mode, reporter read-out; inhibition, % at 4.98 µM; AID 1510; in the data active = inhibition above about 29%
Target sequence (O95977 whole entry, looked up): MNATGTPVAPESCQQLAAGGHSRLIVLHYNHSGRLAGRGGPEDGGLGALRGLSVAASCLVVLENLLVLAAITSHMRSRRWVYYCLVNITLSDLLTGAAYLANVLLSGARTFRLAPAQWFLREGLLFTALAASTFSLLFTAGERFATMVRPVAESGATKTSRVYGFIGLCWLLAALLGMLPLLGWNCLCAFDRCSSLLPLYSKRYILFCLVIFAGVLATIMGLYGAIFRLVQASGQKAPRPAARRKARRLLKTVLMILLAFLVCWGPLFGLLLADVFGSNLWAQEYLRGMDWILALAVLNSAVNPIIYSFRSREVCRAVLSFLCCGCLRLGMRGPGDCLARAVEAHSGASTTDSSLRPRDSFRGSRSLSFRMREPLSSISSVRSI
S1P4 agonist = agonists of human S1P4 receptor; S1P4-expressing cell line, agonist reporter assay; O95977; 220,000 compounds, 0.35% hits; activation, % at 4.98 µM; AID 1509; in the data active = activation above about 11%
HSV replic up = increases HSV replication in cells. 220,000 compounds, 0.005% hits. maximum fold increase. HSV replication augmentation in cells, fold increase; in the data active = maximum fold increase above about 1.5; inconclusive = no clear call, values can overlap the other calls; tested in PC3 cells
zVAD death inh = blocks zVAD induced death of L929 cells; L929 zVAD necroptosis rescue, ATP luminescence, 24 h; with zVAD 60 µM; viability rescue, % at 10 µM; 220,000 compounds, 0.38% hits; AID 1377;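 active = activation, scaled between plate controls, above about 75%, limit read from the data; inactive = activation under that limit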
TNF death inh = blocks TNF-alpha induced death of Jurkat FADD-/- cells | Jurkat FADD-/- TNF necroptosis rescue, ATP luminescence, 24 h; 0 = TNF only, 100 = no-TNF cells | activation (protection from cell death), % at 10 µM | 220,000 compounds, 0.068% hits | AID 463075;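 active = activation, meaning protection from cell death, of at least 50% relative to plate controls; inactive = activation below 50%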;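 note: necroptosis triggered by 40 ng/mL TNF-alpha added together with compound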
Hsp70 act DR = dose-dependent Hsp70 transcriptional activation; shares compounds with Hsp70 activator; HeLa hsp70.1pr-luc reporter, luciferase luminescence; calls only at 99 µM; 70 compounds, 10% hits; AID 1252;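 active = over 50% activation at some tested dose; inactive = under 50% activation at every tested dose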
zVAD death conf = confirmed blocker of zVAD induced death in L929 cells. shares compounds with zVAD death inh. L929 zVAD-induced necroptosis rescue, ATP luminescence, 24 h. AID 463117. activation (protection from necroptosis), % at 10 µM. 760 compounds, 16% hits;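 active = mean protection from necroptosis of at least 50% over duplicate tests; inactive = mean protection below 50%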
S1P4 agonist cf = human S1P4 agonism, confirmation. S1P4 agonist cell-based reporter assay. 740 compounds, 7% hits. activation, % at 4.98 µM. shares compounds with S1P4 agonist; in the data active = activation above about 12%
S1P1 agonist = activates human S1P1, counter-screen for S1P4 agonists; shares compounds with S1P4 agonist; activation, % at 4.98 µM; AID 1563; S1P1 agonist cell-based assay, activation; 740 compounds, 4% hits; in the data active = activation above about 21%
S1P4 antag conf = confirmation of human S1P4 receptor antagonists. shares compounds with S1P4 antag. S1P4-expressing cell line, antagonist mode, reporter read-out. inhibition, % at 4.98 µM. 520 compounds, 71% hits. AID 1524; in the data active = inhibition above about 30%
S1P1 antagonist = human S1P1 antagonism as S1P4 antagonist counter-screen. 520 compounds, 37% hits. inhibition, % at 4.98 µM. cell-based S1P1 antagonist counterscreen, inhibition. shares compounds with S1P4 antag; in the data active = inhibition above about 40%;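 note: receptor stimulated with S1P near its EC80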
Hits are given with their value; – = inactive; ? = inconclusive; · = no result given.

SMILES	Hsp70 activator	S1P4 antag	S1P4 agonist	HSV replic up	zVAD death inh	TNF death inh	S1P4 antag conf	S1P1 antagonist	others
CN1CCN(c2ccc([N+](=O)[O-])c3no[n+]([O-])c23)CC1	·	49	–	?	–	–	76	–
O=C1C(=O)c2ccccc2-c2ccccc21	–	99	–	–	–	–	116	143
O=c1[nH]c(=O)n(CCc2ccccc2)c(O)c1C=NC1CC1	·	–	–	–	–	–	·	·
Cc1cc([N+](=O)[O-])c(Cl)cc1NC(=O)C(C)C	–	–	–	–	–	–	·	·
Cc1nn(Cc2ccccc2Cl)c(Cl)c1C(=O)OCC(=O)NCc1ccco1	–	–	–	–	–	–	·	·
CC1(C)CSC(=NCc2ccccc2)N1	–	–	–	–	–	–	·	·
CCNC(=O)[C@H]1O[C@@H](n2cnc3c(N)ncnc32)[C@H](O)[C@@H]1O	–	–	–	–	·	·	·	·
CC1CCC/C=C/C2CC(O)CC2C(O)/C=C/C(=O)O1 (stereo unspecified)	–	47	–	·	–	–	83	–
C[C@H]1CCC[C@H](O)CCCCCc2cc(O)cc(O)c2C(=O)O1	–	–	–	–	–	–	·	·
O=C1c2cccc3cccc(c23)C(=O)N1/N=C/c1c(O)n(-c2ccccc2)c(=O)[nH]c1=O	–	–	–	–	–	–	·	·
C[C@H]1C/C=C/[C@H]2[C@H](O)[C@H](C)[C@@](C)(O)[C@H]3[C@H](Cc4ccccc4)NC(=O)[C@]32[C@H](O)/C=C/[C@](C)(O)C1	·	·	·	–	·	·	·	·
COc1ccc(Oc2cc(NC(=O)c3nn(C)cc3[N+](=O)[O-])cc([N+](=O)[O-])c2)cc1	–	86	–	–	–	–	108	–
CCNC(=O)NC(=O)C(C)OC(=O)c1c(C)nn(Cc2ccccc2)c1Cl (stereo unspecified)	–	–	31	–	–	–	·	·	S1P4 agonist cf=53;S1P1 agonist=–
Cc1ccc(O)c(C(=O)c2cc(C(=O)NCCC(C)C)c(=O)n(CCC(C)C)c2)c1	–	–	15	–	–	–	·	·	S1P4 agonist cf=–;S1P1 agonist=–
COC(=O)C1=C(c2cc3ccccc3o2)C[C@@H]2CC[C@H]1N2C(=O)NCc1ccc(C(F)(F)F)cc1	·	·	·	–	·	·	·	·
C[C@H]1CCC/C=C/C2C[C@H](O)CC2[C@H](O)/C=C/C(=O)O1 (stereo partly specified)	–	51	–	–	–	–	97	–
O=c1[nH]c(=O)n(Cc2ccco2)c(O)c1C=NC1CCN(Cc2ccccc2)CC1	·	–	–	–	–	–	·	·
COc1cc2c(cc1/C=C/[N+](=O)[O-])OCO2	–	41	–	·	–	–	87	–
Cc1cccc(OP(=O)(NCc2ccccc2)Oc2cccc(C)c2)c1	–	–	–	–	–	–	·	·
Cc1c(C(=O)Nc2ccccc2)cc(-c2ccccc2)n1CCCN1CCOCC1	·	34	–	–	–	–	–	–
CC(=NCCCn1ccnc1)c1c(O)n(Cc2ccccc2)c(=O)[nH]c1=O	–	–	–	–	–	–	·	·
CC(C)[C@]12O[C@H]1[C@@H]1O[C@]13[C@]1(O[C@H]1C[C@H]1C4=C(CC[C@@]13C)C(=O)OC4)[C@@H]2O	–	107	–	–	·	·	·	·
COc1ccccc1CCNCc1ccc(OC)c(OC)c1OC	–	–	–	–	–	–	·	·
Cc1nn(Cc2ccccc2)c(Cl)c1C(=O)Nc1ccc(OC(F)(F)F)cc1	–	–	–	–	–	–	·	·
C[C@H]1CCC[C@@H](O)CCC/C=C/c2cc(O)cc(O)c2C(=O)O1	–	–	–	–	79	–	·	·	zVAD death conf=–
SMILES	Hsp70 activator	S1P4 antag	S1P4 agonist	HSV replic up	zVAD death inh	TNF death inh	S1P4 antag conf	S1P1 antagonist	others
COC(=O)C1=C(c2ccc(S(C)(=O)=O)cc2)C[C@@H]2CC[C@H]1N2C(=O)NCc1ccc(C(F)(F)F)cc1	·	·	·	–	·	·	·	·
Cc1cc([N+](=O)[O-])c2ccccc2[n+]1[O-]	·	79	–	–	81	–	114	112	zVAD death conf=67
COc1ccc(NC(=O)c2cn(CCC#N)nc2-c2cccc([N+](=O)[O-])c2)cc1	·	–	–	–	–	–	·	·
Clc1ccc(OCC#CCN2CCCCCC2)cc1	–	–	–	–	–	–	·	·
CCNC(=O)NC(=O)C(C)OC(=O)c1c(C)nn(Cc2ccccc2Cl)c1Cl (stereo unspecified)	–	–	31	–	–	–	·	·	S1P4 agonist cf=43;S1P1 agonist=–
COc1ccc(-c2n(-c3ccccn3)c3ccccc3[n+]2-c2ccccn2)cc1	·	33	–	–	–	–	–	–
Cc1ccc(C2=NC(C)(C)N3C2C3c2ccc([N+](=O)[O-])cc2)cc1 (stereo unspecified)	–	–	–	–	–	–	·	·
Cn1c(O)c(C=NCCN2CCOCC2)c(=O)[nH]c1=S	·	–	–	–	–	–	·	·
NC(=O)c1cn(C2OC(CO)C(O)C2O)c2ncnc(N)c12 (stereo unspecified)	–	72	–	–	–	–	79	42
CCC(=NCC1CCCO1)c1c(O)n(-c2ccccc2C)c(=O)[nH]c1=O (stereo unspecified)	·	–	93	–	–	–	·	·	S1P4 agonist cf=–;S1P1 agonist=–
C=C1[C@@H](C)[C@H]2[C@H](Cc3ccccc3)NC(=O)[C@]23OC(=O)/C=C/[C@H](O)CCC[C@@H](C)C/C=C/[C@H]3[C@@H]1O	–	44	–	–	·	·	51	43
CNc1cc(Cl)c2nonc2c1[N+](=O)[O-]	18	74	–	–	–	–	114	–	Hsp70 act DR=–
O=C(c1ccc(N2CC3CC(C2)c2cccc(=O)n2C3)c([N+](=O)[O-])c1)N1CCCCC1 (stereo unspecified)	–	–	–	–	–	–	·	·
CCOP(=O)(OCC)C(C)(C)NC(=O)C(Cl)(Cl)Cl	–	–	–	–	–	–	·	·
COC(=O)C1CN(C#N)N(c2ccc(Cl)cc2)C12c1ccccc1-c1ccccc12 (stereo unspecified)	6.6	66	–	–	–	–	121	94	Hsp70 act DR=–
CC1(C)C[C@H]2C=C(C=O)[C@]3(C=O)C[C@]3(C)[C@H]2C1	–	70	–	–	–	–	115	118
Cc1nc2c(=O)n(C)c(=O)nc-2n(C)n1	–	97	–	·	–	–	·	·
O[C@@H]1CCCN2CCc3c([nH]c4ccccc34)[C@H]12	·	·	·	–	·	·	·	·
CCOC(=O)c1c(-n2c(C)cc(/C=C3\C(=O)NC(=O)N(C)C3=O)c2C)sc2c1CCCC2	–	–	13	–	–	–	·	·	S1P4 agonist cf=24;S1P1 agonist=–
